According to ChEMBL document CHEMBL3433997, “St. Jude Leishmania screening dataset” (2016):

Columns and labels:
Type in all cases: functional
[1] = biological target: Solute carrier family 2, facilitated glucose transporter member 1 (Homo sapiens) (UniProt P11166); assay: ST_JUDE_LEISH: Cytotoxicity at 2uM final concentration against transgenic Leishmania Mexicana promastigotes LmGLUT1 that are glucose transport deficient and complemented with the human glucose transporter GLUT1. Activity is measured by DNA content using SYBR green in vitro
Solute carrier family 2, facilitated glucose transporter member 1 (Homo sapiens), sequence (P11166 whole entry): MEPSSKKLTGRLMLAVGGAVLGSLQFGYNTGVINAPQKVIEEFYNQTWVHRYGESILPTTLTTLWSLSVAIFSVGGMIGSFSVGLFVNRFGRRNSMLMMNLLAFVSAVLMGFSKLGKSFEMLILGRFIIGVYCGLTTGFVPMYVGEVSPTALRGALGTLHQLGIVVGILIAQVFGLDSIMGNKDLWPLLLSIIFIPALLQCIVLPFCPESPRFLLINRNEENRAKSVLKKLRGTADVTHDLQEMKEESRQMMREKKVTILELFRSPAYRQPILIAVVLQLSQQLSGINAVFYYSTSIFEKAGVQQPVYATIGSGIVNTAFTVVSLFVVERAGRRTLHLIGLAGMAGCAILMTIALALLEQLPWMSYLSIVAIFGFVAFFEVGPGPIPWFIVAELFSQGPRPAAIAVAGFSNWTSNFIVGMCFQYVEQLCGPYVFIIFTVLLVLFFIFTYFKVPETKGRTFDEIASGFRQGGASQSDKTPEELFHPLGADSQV

[2] = biological target: Hexose transporter 1 (Plasmodium falciparum) (UniProt O97467); assay: ST_JUDE_LEISH: Cytotoxicity at 2uM final concentration against transgenic Leishmania Mexicana promastigotes LmPfHT that are glucose transport deficient and complemented with the Plasmodium falciparum hexose transporter. Activity is measured by DNA content using SYBR green in vitro
[3] = biological target: Glucose transporter (Leishmania mexicana) (UniProt O61059); assay: ST_JUDE_LEISH: Cytotoxicity at 2uM final concentration against transgenic Leishmania Mexicana promastigotes LmGT2 that are glucose transport deficient and complemented with the L. Mexicana glucose transporter 2. Activity is measured by DNA content using SYBR green in vitro

Compound	inhibition [1]	inhibition [2]	inhibition [3]
COc1cccc(C(O)CNc2ccnc(Nc3cccc(-c4csc(C)n4)c3)n2)c1 (stereo not given)	1.26%	-0.04%	1.05%
CCOC(=O)N(C)/N=C/[C@H](CCc1ccccc1)NC(=O)[C@H](CC(C)C)NC(=O)c1cc2cccc(OC)c2o1	5.68%	3.47%	5.24%
CC(C)=CCc1c(-c2ccc(O)cc2O)oc2c3c(cc(O)c2c1=O)OC(C)(C)C=C3	5.72%	4.6%	6.57%
CCCN(CCC)CCCNc1ccc(C(=O)Nc2ccc(C(C)C)cc2)cc1[N+](=O)[O-]	32.7%	22.2%	13.2%
CC(Oc1ccc(Cl)cc1)C(=O)N(C)C1CCN(CCCCCNC(=O)/C=C/c2ccc(Cl)c(Cl)c2)CC1 (stereo not given)	1.06%	3.1%	1.95%
O=C(Nc1cccc(-c2ccc(-c3nc4ccccc4[nH]3)cc2)c1)Nc1ccc(F)c(F)c1F	-2.14%	1.23%	2.03%
Cc1cccc(Oc2cccc3[nH]nc(N)c23)c1	3.75%	3.96%	3.98%
CN1CCc2cc(CN3CC4(C)CC3CC(C)(C)C4)c(O)cc2C(c2ccccc2)C1 (stereo not given)	0.04%	-0.55%	-0.09%
O=C(Nc1ccc(Br)cc1)N1CCC(n2c(-c3ccccc3)nc3cccnc32)CC1	2.24%	1.56%	4.12%
CCc1ccc(Cc2cnc3nc(N)nc(N)c3c2C)cc1CC	-1.77%	0.71%	0.12%
COc1ccc2c(NN=Cc3ccncc3)ccnc2c1	-0.81%	-0.51%	-0.6%
Cc1cc(=NN=Cc2ccccc2Cl)c2cccc(C)c2[nH]1	3.87%	2.32%	-1.14%
O=C(NCC(CCCN1CCC(c2c[nH]c3ccccc23)CC1)c1ccccc1)Nc1ccc(Cl)c(Cl)c1 (stereo not given)	4.09%	2.82%	2.69%
CCNC(=O)c1ccc2c(c1)c(C)c(C)n2Cc1ccc(F)cc1	0.6%	-0.64%	1.15%
CCCC1N=C(N)N=C(N)N1c1ccc(Cl)cc1 (stereo not given)	2%	2.02%	2.31%
CN(C)CC(O)COc1ccc(Nc2ncc([N+](=O)[O-])c(Nc3ccccc3O)n2)cc1 (stereo not given)	2.66%	3.7%	1.45%
O=S(=O)(c1ccccc1)C1CC1	1.39%	0.38%	-0.5%
CCCCCOc1ccc(N2C(N)=NC(N)=NC2(C)C)cc1	2.39%	2.59%	2.5%
O=C(/C=C/c1ccc(Cl)c(Cl)c1)NCCCCCCN1CCN(C(=O)Nc2ccc(OC(F)F)cc2)CC1	5.36%	6.98%	6.38%
CCC(C)NC(=O)CN1CN(c2ccccc2)C2(CCN(C(=O)c3ccc4ccccc4c3)CC2)C1=O (stereo not given)	0.98%	-0.53%	-0.96%
COc1cc2nc(N3CCC(CCCC4CCNCC4)CC3)nc(NCc3ccccn3)c2cc1OC	73.5%	68.6%	57.1%
COc1ccc(Nc2nccc(-c3ccc4c(-c5ccsc5)cnc(N)c4c3)n2)cc1	1.99%	7.26%	6.65%
CCCCCCCNCCNc1cc(C)nc2ccccc12	2.03%	7.41%	2.79%
Cc1cc(Oc2cc(NC(=O)c3sc4ncn(Cc5ccccc5F)c(=O)c4c3C)cc([N+](=O)[O-])c2)ccc1Cl	1.2%	1.84%	1.68%
COc1ccc(CNCCCCCCNCCc2ccc(Cl)cc2)cc1OC	1.25%	1.81%	3.24%

Compound	inhibition [1]	inhibition [2]	inhibition [3]
CS(=O)(=O)CCNCc1cccc(-c2ccc3c(Nc4ccc(Oc5ccccc5)cc4)ccnc3c2)c1	0.35%	-0.06%	1.33%
CC(C)(C)c1cc(C(=O)Nc2ccc(C(=N)N)cc2)c(O)c(C(C)(C)C)c1	-0.84%	3.05%	1.59%
CCCCCN1CCCC1CNS(=O)(=O)c1ccc(C(=O)Nc2ccc(C(F)(F)F)cc2)cc1 (stereo not given)	4.05%	3.41%	1.09%
COc1cccc(NC(=O)NC2CCN(c3ccnc(Nc4ccc(F)cc4)n3)C2)c1 (stereo not given)	0.39%	6.07%	3.8%
CC1(C)N=C(N)N=C(NOCc2ccc(Cl)c(Cl)c2)N1	1.06%	1.13%	1.84%
Cc1cc(OCCCN2CCC(NS(=O)(=O)c3ccc(C(F)(F)F)cc3)CC2)c2ccccc2n1	1.59%	0.36%	0.63%
O=C(NC1CCC1)C1CCN(C(c2ccccc2)c2cc(F)cc(F)c2)CC1 (stereo not given)	6.73%	7.32%	6.61%
COc1ccc2nc3ccccc3c(NCCN3CCN(C)CC3)c2c1	7.5%	5.93%	4.16%
CN(C)c1ccc2nc(N)nc(N)c2c1Cl	3.29%	3.16%	3.5%
COc1ccc2nccc([C@@H](O)CN3CCC(NC(=O)CCC(=O)c4cc(C(C)(C)C)ccc4OC)CC3)c2c1	5.04%	4.7%	1.95%
Cc1cc(C(=O)Nc2ccc3c(ccn3C3CCCN(Cc4ccc(C(F)(F)F)cc4F)CC3)c2)no1 (stereo not given)	-0.37%	0.5%	-0.5%
COc1ccc(-c2csc3nc(C)nc(Cl)c23)cc1OC	-0.82%	0.48%	0.63%
O=C(Nc1ccc(C(F)(F)F)cc1)c1ccc(S(=O)(=O)NCC2CCCN(CC3CCCCC3)C2)cc1 (stereo not given)	2.94%	2.24%	1.65%
Cn1cnc2c(Nc3ccncc3)nc(-c3ccc4c(c3)OCO4)nc21	8.06%	6.78%	3.95%
CCOc1ccc(OCC(=O)Nc2nc(-c3ccc(OC)cc3)c(C)s2)cc1	0.75%	1.74%	1.45%
CC(CCc1ccc(OCc2ccccc2)cc1)NCC(O)c1ccccc1 (stereo not given)	-1.32%	0.43%	-0.69%
CN1CCN(CC(=O)Nc2ccc(-c3ccc(-c4nc5ccccc5[nH]4)cc3)cc2)CC1	8.17%	6.39%	9.57%
O=C(Nc1ccc(Cl)cc1)c1ccc(CN2CCCN(Cc3cccc(Cl)c3)CC2)cc1	-0.65%	-1.08%	-0.52%
COc1ccc2nccc([C@@H](O)CN3CCC(NCc4cnc5c(c4)NC(=O)CS5)CC3)c2c1	2.7%	4.54%	1.2%
COc1cc2nc(N(C)Cc3cc4c(Cl)cccc4s3)nc(N)c2cc1OC	-0.54%	-1.7%	-3.11%
CCCCCCOc1ccc(C(=O)NCCCC2CCCN(CCCCCNC(=O)C=Cc3ccc(Cl)c(Cl)c3)C2)cc1 (stereo not given)	-0.52%	0.51%	1.31%
O=C(NC1CCCc2ccccc21)[C@@H]1CCCN1C(=O)c1ccc(O)c(-c2ccc(Cl)c(Cl)c2)c1 (stereo not given in full)	0.06%	-0.61%	-0.01%
COc1ccc(CCN(C)CCOc2ccc(NC(=O)c3cccc4c(=O)c5cc(SC)ccc5[nH]c34)cc2)cc1OC	9.29%	8.61%	6.56%
COCCCNC(=O)c1ccc(O)c(-c2cc(Cl)cc(Cl)c2)c1	0.32%	-2.5%	1.9%
O=c1c2cccnc2sn1-c1ccccc1	0.94%	0.87%	0.72%

Compound	inhibition [1]	inhibition [2]	inhibition [3]
N#Cc1ccc(N2CCN(Cc3cccc(-c4ccc(-c5nc6cc(C(F)(F)F)ccc6[nH]5)cc4)c3)CC2)nc1	4.01%	6.49%	0.17%
CCCOc1cc(O)c(-c2[nH]nc(C)c2Oc2ccccc2)cc1CC	1.25%	-0.1%	-1%
COc1cccc(-c2ccc(C(=O)NCC3CCCN(Cc4cccc(C(F)(F)F)c4)C3)s2)c1 (stereo not given)	2.94%	-4.36%	5.79%
Cc1sc2nc(CN3CCCC3)nc(-n3c(NCCO)nc4ccccc43)c2c1C	4.18%	5.54%	5.9%
O=C(c1ccc(-c2cccc(-c3nc4cc(F)ccc4[nH]3)c2)cc1)N1CCCCC1CN1CCC(O)C1 (stereo not given)	4.71%	4.55%	3.96%
Nc1ncc(-c2cc3ccccc3o2)c(N)n1	3.02%	2.51%	-0.11%
CN(C)C(S)=NN=Cc1cccc(O)c1O	6.64%	6.87%	4.78%
Nc1ccc2c(N)c3ccccc3nc2c1	0.33%	0.2%	-1.77%
Cc1ccc(-c2ccn(Cc3ccc(OCc4ccccc4)cc3)n2)cn1.Cc1ccc(-c2ccnn2Cc2ccc(OCc3ccccc3)cc2)cn1	0.13%	0.76%	0.25%
Cc1cc(-c2cccc(CNC3CCN(C)CC3)c2)ccc1S(=O)(=O)NCCc1ccccn1	0.29%	-0.31%	0.73%
NC(=O)c1cccc(C(=O)Nc2cccc(-c3csc(-c4nc5ccccc5[nH]4)c3)c2)c1	2.68%	2.2%	2.09%
COc1ccc(-c2ccc(NC(=O)c3ccc(C#N)cc3)c(F)c2)cc1CN(C)CCN(C)C	0.85%	-0.56%	0.45%
N#Cc1cccc(C(=O)Nc2ccc(-c3cccc(CN4CCC(O)CC4)c3)cc2)c1	0.21%	0.35%	-0.04%
COc1ccc(CNCc2ccc(-c3ccc(-c4nc5cccc(C)c5[nH]4)s3)cc2)cc1	18.1%	13.2%	12.6%
Nc1cc(-c2ccc3ccccc3c2)nc2ccccc12	31.2%	26.8%	13.7%
COc1ccc(Cl)cc1C(=O)Nc1ccc(-c2nc3ccccc3[nH]2)cc1	4.93%	3.29%	1.35%
Cc1cc(Nc2cccc(Cl)c2)nc2ccc(NC(=O)c3ccc(=O)[nH]c3)cc12	2.59%	3.49%	3.64%
N[C@@H](CCNCc1ccc(-c2cccnc2)cc1)Cc1ccc(F)c(F)c1	0.43%	0.41%	0.4%
COc1ccc(-c2cccc(NC(=O)c3cccc(Cl)c3)c2)cc1CNC(C)C	1.6%	-0.57%	1.24%
Cc1ccc(OCCCCON2C(=N)N=C(N)NC2(C)C)cc1C	1.02%	1%	0.54%
N[C@@H](COc1cccc2c(-c3ccncc3)c(-c3cccc(NC(=O)Nc4ccccc4)c3)nn12)c1ccccc1	-2.24%	-1.71%	-2.62%
COCCCn1c(=N)c(C(=O)NCCc2ccc(OC)cc2)cc2c(=O)n3cccc(C)c3nc21	4.69%	5.42%	8.16%
COc1ccc(Cc2nc(/N=C(\N)Nc3ccccc3)ccc2OC)cc1	0.38%	1.68%	-0.02%
CS(=O)(=O)CCNCc1cccc(-c2ccc3c(Nc4ccc(Oc5cccnc5)cc4)ccnc3c2)c1	-1.35%	-1.49%	-3%
OC(CNCc1ccco1)Cn1c2ccc(Br)cc2c2cc(Br)ccc21 (stereo not given)	5.15%	3.41%	2.56%
